HepG2 viability – HepG2 cytotoxicity, counter-screen for TGF-b inhibitors; actives 0.76% (n = 410,000); HepG2 CAGA-GFP viability, ATP luminescence, 18 h; Potency, µM (titrated, usually from 46.1 µM), without a hit: top-dose activity change, negative = cytotoxicity, most hits filed as cytotoxic
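HepG2 CAGA-GFP cells (1000/well, DMEM with 1% FBS) received compound, then TGF-beta at 500 pg/mL final, and were incubated 18 hours at 37 degrees C. Viability was read by CellTiter-Glo luminescence. Media-only wells were set as complete cell-killing and DMSO as no toxicity.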
12-LOX inh – blocks human arachidonate 12S-lipoxygenase | P18054 | purified 12hLO, xylenol orange hydroperoxide absorbance | Potency, µM (titrated, usually from 108 µM), for inactives: at the top dose activity change, negative = inhibition, most hits filed as inhibitors | actives 1.1% (n = 580,000) | AID 1671190; further: on the % scale 0 is the no-effect control and ±100 the full control effect
Target sequence (P18054 whole entry, looked up): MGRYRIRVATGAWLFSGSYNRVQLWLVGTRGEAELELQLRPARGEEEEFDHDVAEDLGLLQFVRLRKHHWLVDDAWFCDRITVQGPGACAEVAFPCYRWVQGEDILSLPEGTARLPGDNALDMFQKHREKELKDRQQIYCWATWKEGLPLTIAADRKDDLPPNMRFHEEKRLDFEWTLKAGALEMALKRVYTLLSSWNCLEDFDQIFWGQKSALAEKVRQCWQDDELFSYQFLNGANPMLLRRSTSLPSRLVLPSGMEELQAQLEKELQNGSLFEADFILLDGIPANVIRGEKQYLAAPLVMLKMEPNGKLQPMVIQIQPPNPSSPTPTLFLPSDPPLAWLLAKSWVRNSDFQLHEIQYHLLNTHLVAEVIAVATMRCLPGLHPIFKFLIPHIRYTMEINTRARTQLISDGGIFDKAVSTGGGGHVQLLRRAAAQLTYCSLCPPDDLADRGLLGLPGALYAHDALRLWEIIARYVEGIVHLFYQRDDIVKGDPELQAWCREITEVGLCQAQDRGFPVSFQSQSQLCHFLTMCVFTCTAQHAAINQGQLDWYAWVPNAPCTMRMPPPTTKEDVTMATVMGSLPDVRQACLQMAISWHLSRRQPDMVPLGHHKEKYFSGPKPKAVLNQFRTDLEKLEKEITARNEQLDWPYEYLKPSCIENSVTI
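Purified human 12hLO (150 nM final) in 25 mM Hepes, 0.01% Triton X-100, pH 7.0 was preincubated 15 min at room temperature with compound. Then 40 uM arachidonic acid was added, 30 min. Hydroperoxide was read by Fe-XO absorbance ratio 573/405 nm.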
TGFb inhibitor – blocks TGF-b signaling. HepG2 CAGA-GFP TGF-b/SMAD3 reporter, GFP fluorescence, 18 h; TGF-beta stimulated, 500 pg/mL final. Potency, µM (series often up to 46.1 µM), inactives show at the top dose activity, negative = inhibition, hits mostly inhibitors. actives 1.2% (n = 410,000). AID 588855; further: on the % scale 0 is the no-effect control and ±100 the full control effect; nearly all actives have a fitted effect of over 65% in size
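Read-out: total well GFP (ex488/em500-530) summed from mean per-cell fluorescence. Cells: HEPG2 CAGA-GFP, 1% FBS DMEM, 18 h at 37 degrees C with 500 pg/mL final TGF-beta. Unstimulated wells served as the full-inhibition control; stimulated DMSO wells = 0%.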
ATXN2 expr inh – inhibitors of ATXN2 expression; HEK-293 ATXN2-luciferase reporter, luminescence, 24 h; Potency, µM (doses to about 57 µM), inactives show top-dose activity change, negative = inhibition, hits mostly inhibitors; actives 0.72% (n = 360,000); further: on the % scale 0 is the no-effect control and ±100 the full control effect; nearly all actives have a fitted effect of over 55% in size
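ATXN2-luciferase reporter cells (luciferase flanked by upstream and downstream ATXN2 gene portions) were treated 24 h at 37 °C with compounds at up to 57 uM. SteadyGlo luminescence gave expression; GF-AFC fluorescence gave viability.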
S2 tox – reduces viability in counter-screen for ATXN expression inhibitors. actives 0.49% (n = 400,000). S2 cells (HEK-293 line with an ATXN2-luciferase reporter) viability, CellTiter-Fluor protease fluorescence, 24 h. Potency, µM (highest dose often 56.7 µM), actives largely listed as cytotoxic. AID 651635; further: nearly all actives have a fitted effect of over 40% in size
* hit, by the source's call; i = inactive; u = inconclusive; x = no result given; ! = repeats disagree; [ ] = dose if it differs, or a comment. A selection: hits, their analogues and other compounds. The true share with any hit is near 2.7%. The call rests on the fitted dose curve; in most records, active means well fitted curve in the direction sought with a large enough effect; inconclusive means small, poorly fitted or top-dose-only effect, or another doubt; inactive means no such curve, though single readings can be large; an effect the other way counts as inactive or inconclusive. Potency means the concentration at half of the fitted maximal effect.

SMILES	HepG2 viability	12-LOX inh	TGFb inhibitor	ATXN2 expr inh	S2 tox
O=C(CC(c1ccc(Cl)cc1)c1c[nH]c2ccc([N+](=O)[O-])cc12)N1CCOCC1 (stereo not given)	x	8.91µM*	x	x	x
Cn1cccc1C1CCCCCN1S(=O)(=O)c1ccc(S(=O)(=O)N2CCCC2)cc1 (stereo not given)	x	-13.1%	x	x	x
Clc1ccc(-c2cn3cc(Br)ccc3n2)cc1	x	-28.0%	x	x	x
Cc1ccc(-c2cn3c(n2)sc2cc(C(=O)NCCCN4CCCCCC4)ccc23)cc1	10µM*	u	-101.5%	x	x
Cc1ccc(S(=O)(=O)NCC(Nc2cccc(Cl)c2)c2ccccc2)cc1 (stereo not given)	17.8µM*	u	11.2µM*	u	i
Oc1ccc(C[C@H]2CN([C@@H](Cc3ccccc3)CN3CCCC3CN3C(=S)NC[C@@H]3Cc3ccccc3)C(=S)N2CC2CCCCC2)cc1 (stereo not given in full)	x	0.0%	x	-32.6%	u
CCOC(=O)[C@@H](C)N(C(=O)OC(C)(C)C)S(=O)(=O)N(Cc1ccccc1)[C@H](C(=O)OC)C(C)C	-31.2%	20.1%	10µM*!	-8.3%	u
C=C(Cl)CN1CCN(Cc2ccccn2)CC1	x	-2.6%	x	x	x
COc1cccc(NC(=S)N/N=C2\CC(C)(C)Oc3ccc(O)cc32)c1	-72.4%	31.6µM*	1.0%	x	u
COCC1CN(C2CCC2)CC12CCN(C(=O)Cc1ccccc1)CC2 (stereo not given)	x	59.4%	x	x	x
CC1=CC(C)(C)N2C(=O)C3(NCCc4c3[nH]c3ccccc43)c3cc(C)cc1c32 (stereo not given)	-2.1%	4.3%	u	-19.7%	22.4µM*
COC(=O)CN1CCN(CCC(C)C)CC1	x	-2.1%	x	x	x
N#Cc1ccc(/C=N/Nc2cccc(Cl)c2)cc1	x	2.51µM*	x	x	x
CCOC(=O)c1c[nH]c(=S)n(-c2ccccc2)c1=O	3.2%	u	u	6.2%	i
COc1ccc(C(=O)/C=C(\N)C(F)(F)F)c(O)c1	7.0%	39.8µM*	7.1%	3.2%	i
CNc1ccc(Br)cc(C(=O)/C=C/c2cc(OC)ccc2OC)c1=O	-79.9%	u	15.8µM*	u	x
COc1ccc(C2C(O)C(c3c[nH]c4ccccc34)=NN2C(=O)CCl)cc1 (stereo not given)	3.98µM*	u	2.24µM*	6.31µM*	7.94µM*
COc1ccc(-c2nc(SCC(=O)NC3CCCC3)c(-c3ccc(F)cc3)[nH]2)cc1	-34.8%	-12.2%	11.2µM*	x	x
O=C1c2[nH]nc(-c3ccccc3O)c2C(c2cccc(O)c2)N1Cc1ccncc1 (stereo not given)	-7.6%	2.7%	u	-3.5%	i
O=C(O)c1ccc(N/N=C/c2cn(Cc3ccc(F)cc3)c3ccccc23)cc1	-74.3%	u	u	65.7%	i
O=C(c1nc(-c2ccncc2)no1)N1CCN(c2ccc(F)cc2)CC1	x	1.6%	x	x	x
CCOC(=O)/C=C/C(=O)Nc1cccc([N+](=O)[O-])c1	12.6µM*	x	11.2µM*	u	u
Cn1cnc2c1c(=O)n(CCCSc1nnc(-c3ccccc3)o1)c(=O)n2C	x	5.9%	x	x	x
CCOC(=O)C1C(=O)C=C(/C=C/c2ccco2)CC1c1ccccc1 (stereo not given)	x	6.31µM*	x	x	x
CCCCc1cc(C[C@H]2CNCC[C@H]2CC(=O)NCc2cccnc2)no1	x	-18.4%[176 µM]	x	x	x
SMILES	HepG2 viability	12-LOX inh	TGFb inhibitor	ATXN2 expr inh	S2 tox
CCc1cc(SC#N)cc(CC)c1NC(=O)CCl	-81.3%	-27.2%	7.94µM*	u	u
CC(=O)O	x	-3.2%	x	x	x
COc1cc(-n2ccc3c(nnc4c(-c5cccc(Cl)c5)c(C)nn43)c2=O)cc(OC)c1OC	x	1.4%	x	x	x
CCN(CC)Cc1ccc2cc(COC(=O)Nc3ccc(C(=O)NO)cc3)ccc2c1	x	15.3µM*	x	35.8%	x
CCC(=O)Nc1ccc(S(=O)(=O)NCCn2nc(-c3ccccc3)ccc2=O)cc1	x	40.3%	x	x	x
CC(=O)Nc1ccc(S(=O)(=O)[C@H]2CS(=O)(=O)C[C@@H]2N2CCOCC2)cc1	x	37.0%	x	x	x
CCN(CC)CCCNc1nc2ccccc2c2[nH]c3ccc(OC)cc3c12	-112.1%	44.7µM*	u	u	5.97µM*
O=C(Nc1ccc2[nH]c(=O)[nH]c2c1)c1nn(-c2ccccc2Cl)c2c1CCCC2	x	-3.1%	x	x	x
C#CCN(C[C@@H]1[C@@H](OC(=O)NCc2ccco2)[C@@H](OC(=O)NCc2ccco2)Cn2c(=O)n(CCCCCC)c(=O)n21)S(=O)(=O)c1ccc(C)cc1	-11.2%	u	u	-20.9%	i
CCCc1cc(C(=O)OC)c(NC(=O)Cc2c(Cl)cccc2Cl)s1	x	19.6%	x	x	x
C/C(=N\NC(N)=S)C1=CCC2C3CC[C@H]4CC(O)CC[C@]4(C)C3CC[C@]12C (stereo not given in full)	-36.9%	-16.0%	u	x	4.47µM*
O=C1NC(c2cccc(Br)c2)=N/C1=C\c1ccco1	-7.2%	44.7µM*	-26.0%	8.1%	i
CCN(CC)c1cc(C)c2cc(NC(=O)c3cc(OC)cc(OC)c3)ccc2n1	-26.7%	-15.9%	u	17.8µM*	x
Cc1ccc(CN(C)C(=O)CN2CCCC2c2ccc3c(c2)OCCO3)cc1 (stereo not given)	x	22.4%	x	x	x
COC(=O)c1ccc(CNC(=O)c2nccnc2N)cc1	x	-0.7%	x	x	x
CCN1CCN(c2cc(C)c3cc(NC(=O)c4cc(Br)ccc4Cl)ccc3n2)CC1	10µM*	2.5%	u	u	x
CCOC(=O)NC(Nc1cccc(F)c1)(C(=O)OCC)C(F)(F)F (stereo not given)	x	8.9%	x	x	x
COc1ccc(Cc2c(-c3cccc(Br)c3)nc3c(C)cc(Br)cn23)c(C)c1	-11.8%	u	-23.1%	12.4%	i
O=C(NCCc1c[nH]c2ccc(Cl)cc12)c1ccccc1F	x	-5.1%	x	x	x
O=C(COc1ccc2ccc(=O)oc2c1)NCc1cccs1	x	25.0%	x	x	x
COc1cc2ncn(CCC(=O)N3CCSCC3)c(=O)c2cc1OC	x	58.8%	x	x	x
CCCN1CCN(c2ncnc3sc(C(=O)Nc4ccc(OC(F)(F)F)cc4)c(C)c23)CC1	-112.4%	u	22.4µM*	x	x
O=C(Nc1ccc(F)c(Cl)c1)C1Cc2c(-c3ccco3)ccnc2O1 (stereo not given)	-6.5%	u	12.6µM*	u	i
C/C(=N\Nc1ccc(C)c(Cl)c1)c1cccnc1	-2.2%	4.47µM*	1.4%	41.3%	i
COc1cccc(/C=N/NC(=O)c2nc(-c3ccccc3)cc(-c3ccccc3)n2)c1O	-30.8%	-16.6%	-21.3%	10µM*	i

Source: PubChem BioAssay (National Center for Advancing Translational Sciences (NCATS))
